In PubChem BioAssay (NCI):
About 83,000 compounds went through this panel and 20% of them were active in at least one assay; those are over-represented in the sample as a whole.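 Method: cells in 96-well plates; compound added at one concentration; 48 h incubation; percent growth measured; values under 10 scored active.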 The source made the active and inactive calls.

Experiments:
Test in all cases: NCI-60 one-dose screen, 48 h (100 = growth as untreated, 0 = no growth, -100 = all killed)
Details in all cases: 10 µM unless noted
[1] = system: HCT-15 colon
[2] = system: HT29 colon
[3] = system: U251 CNS
[4] = system: PC-3 prostate
[5] = system: SK-MEL-5 melanoma
[6] = system: UACC-62 melanoma
[7] = system: LOX IMVI melanoma
[8] = system: SK-MEL-28 melanoma
[9] = system: SK-MEL-2 melanoma
[10] = system: EKVX NSCLC
[11] = system: SN12C renal
[12] = system: UO-31 renal
[13] = system: TK-10 renal
[14] = system: ACHN renal
[15] = system: CAKI-1 renal
[16] = system: A498 renal
[17] = system: CCRF-CEM leukemia
[18] = system: MOLT-4 leukemia
[19] = system: SNB-19 CNS

Measured: growth

Cc1ccc(/C=C2\CN(C(=O)CCN3CCC(=NO)CC3)C/C(=C\c3ccc(C)cc3)C2=O)cc1
inactive: [4] 11.7% | [9] 91.5% | [13] 20.2% | [16] 46.6%
active: [1] -27.9% | [2] -42.8% | [3] -49.6% | [5] -23.6% | [6] -50.8% | [7] -89.7% | [8] -17.5% | [10] 8.39% | [11] -34.4% | [12] -86% | [14] -38.8% | [15] 5.48% | [17] 1.97% | [18] 3.31%

Clc1cccc(-c2cc(-c3ccc4c(c3)OCCO4)[nH]n2)c1
active: [2] 7.83% [25 µM] | [5] 5.53% [25 µM] | [16] 6.47% [25 µM]
inactive: [1] 18.7% [25 µM] | [3] 27.4% [25 µM] | [4] 37.1% [25 µM] | [6] 45.4% [25 µM] | [7] 30.2% [25 µM] | [8] 56% [25 µM] | [9] 17.9% [25 µM] | [10] 24.3% [25 µM] | [11] 36.3% [25 µM] | [12] 44.2% [25 µM] | [14] 44.7% [25 µM] | [15] 29% [25 µM] | [17] 17.9% [25 µM] | [18] 25.8% [25 µM]

CN(C)CCOC(=O)Nc1ccccc1Cl
inactive: [1] 103% | [2] 110% | [3] 108% | [4] 93.5% | [5] 104% | [6] 110% | [7] 101% | [8] 115% | [9] 118% | [10] 115% | [11] 104% | [12] 86.6% | [13] 106% | [14] 108% | [15] 97.7% | [16] 112% | [17] 93.4% | [18] 99.2%

Cc1c(C(=N)C(C#N)C#N)c(=N)oc2c1ccc1ccccc12
inactive: [1] 74.2% | [2] 93.3% | [19] 103% | [3] 87.4% | [4] 97.8% | [6] 78.3% | [7] 92.8% | [8] 124% | [9] 26.6% | [10] 26.9% | [11] 88.7% | [12] 85.5% | [13] 121% | [14] 86.4% | [16] 85.2% | [17] 66.1% | [18] 64.3%

OCCCCCCNc1ncnc2cc(Cl)ccc12
inactive: [1] 101% | [2] 99% | [3] 96.8% | [4] 80.7% | [5] 94.1% | [6] 102% | [7] 88.1% | [8] 116% | [9] 100% | [10] 105% | [11] 99.9% | [12] 69.7% | [13] 94.1% | [14] 102% | [15] 90.3% | [16] 104% | [17] 78.2%

OB(O)c1cccc(-c2nc3ccc4[nH]ncc4c3c3c2CCCC3)c1F
inactive: [1] 35.2% | [2] 45.2% | [19] 58.3% | [3] 50.6% | [4] 55.5% | [6] 27.4% | [7] 26.3% | [9] 57.1% | [10] 50.2% | [11] 47.7% | [12] 27% | [13] 18.3% | [14] 32.2% | [16] 12.7%
active: [15] -24.3%

CC(C)(C)n1cc(-c2ccnc(NCCCNS(=O)(=O)c3ccc(C(F)(F)F)cc3)c2)c(-c2cccc(O)c2)n1
inactive: [3] 12.9% | [4] 13.2% | [5] 16.7% | [6] 48.7% | [10] 36.3% | [11] 40.3% | [12] 40.7% | [14] 25.3% | [16] 60.1% | [17] 21.4%
active: [1] -55.6% | [2] 2.27% | [7] -81.8% | [8] -48.3% | [9] 0.948% | [18] 2.23%

COc1ccc(/C=C2\Oc3cc(OCCCN4CCCC4)ccc3C2=O)cc1
inactive: [1] 26.3% | [2] 17% | [19] 92.4% | [3] 82.7% | [4] 85.5% | [6] 100% | [7] 13.3% | [8] 103% | [9] 100% | [10] 89.6% | [11] 90.4% | [12] 73.9% | [13] 95.2% | [14] 92.6% | [15] 91.6% | [17] 52.3% | [18] 72.2%

O=C(Nc1cccc(-n2cc(-c3ccncc3)c(-c3ccc(Cl)c(O)c3)n2)c1)c1ccc(N2CCOCC2)c(C(F)(F)F)c1
active: [7] 9.98% | [8] 1.14%
inactive: [1] 26.2% | [2] 98% | [19] 65.7% | [3] 11.8% | [4] 27.2% | [6] 49.2% | [9] 17.6% | [11] 73.9% | [12] 36.9% | [13] 119% | [14] 36.6% | [15] 81.2% | [16] 101% | [17] 27.9% | [18] 29.1%

CN(C[C@H]1Cc2c(cccc2N2CCN(c3ncccn3)CC2)CN1)[C@H]1CCCc2cccnc21
inactive: [1] 31.6% | [2] 21.2% | [3] 24.1% | [4] 34.2% | [5] 26.9% | [6] 53.7% | [7] 36.4% | [8] 65.2% | [9] 68.8% | [10] 37.7% | [11] 39.9% | [12] 16.9% | [14] 35.5% | [15] 33.5% | [16] 58.1% | [17] 22.4% | [18] 27.9%

COc1cc(-c2nn(-c3cccc(NC(=O)Nc4cccc(C(F)(F)F)c4)c3)cc2-c2ccncc2)ccc1Cl
active: [1] 5.28% | [2] -64% | [3] -82.2% | [4] -23% | [6] -76.1% | [7] -64.2% | [8] -18.6% | [9] -71.2% | [11] 7.22% | [12] 7.94% | [13] 2.65% | [14] 6.54% | [16] -5.17% | [17] -9.68% | [18] -26.3%
inactive: [19] 23.5% | [15] 11.5%

CN(C)CCCN(c1nc(C(Cl)(Cl)Cl)ns1)c1nc(C(Cl)(Cl)Cl)ns1
inactive: [1] 41.2% | [19] 64.2% | [3] 27.4% | [4] 22.2% | [9] 47% | [10] 55.1% | [11] 41.8% | [13] 63.5% | [14] 54.6% | [15] 43.9% | [16] 73.7% | [17] 30.3%
active: [2] 0.235% | [6] 1.86% | [7] -31.4% | [12] -84.7% | [18] 3.33%

CC(C)(C)c1[nH]nc2c1C(c1cc3ccccc3[nH]c1=O)Nc1cc(C(=O)Nc3ccc(Cl)cc3)ccc1N2 (configuration not stated)
inactive: [1] 98.8% | [2] 91.3% | [19] 90.5% | [3] 60.5% | [4] 61.4% | [6] 73.1% | [9] 77.9% | [11] 71.1% | [14] 84.2% | [15] 94.9% | [16] 66.3% | [18] 18.5%

COc1cc(-c2nn(-c3cccc(NC(=O)Nc4ccc(Cl)c(C(F)(F)F)c4)c3)cc2-c2ccncc2)ccc1Cl
active: [1] 9.91% | [2] -0.5% | [3] -20.9% | [4] -19% | [6] -43.8% | [7] 1.06% | [8] 8.8% | [9] -57.8% | [14] 9.33% | [16] -6.71% | [17] -8.04% | [18] -2.38%
inactive: [19] 26.4% | [11] 12.6% | [12] 11% | [13] 12.6% | [15] 14.7%

COc1ccc2cc(-c3ccc(-c4ccc(C(=N)N)cc4)s3)ccc2c1
inactive: [1] 62% | [2] 19.8% | [19] 95.9% | [3] 101% | [4] 88.6% | [6] 99.3% | [8] 107% | [9] 103% | [10] 104% | [11] 99.7% | [12] 89.7% | [13] 48.1% | [14] 101% | [15] 91% | [16] 94.3% | [18] 94.3%

O=[N+]([O-])c1cc(Cl)c2[nH]c3c(Cl)cc([N+](=O)[O-])cc3c2c1
active: [2] -38.3% | [3] -22.7% | [4] 4.26% | [6] 9.86% | [7] 6.56% | [10] -10.2% | [11] 2.7% | [12] -13.9% | [13] -23.1% | [14] -10.3% | [15] -34.1% | [16] -26.6% | [17] -39.9% | [18] -41.8%
inactive: [1] 11.3% | [19] 15.9%

Cc1cc(N/N=C/c2nc(-c3ccccc3)oc2C)c2cc(Cl)ccc2n1
inactive: [5] 20.4% | [6] 86.3% | [9] 110% | [15] 14.4% | [16] 68.4%
active: [1] -83.3% | [2] -78.1% | [3] -76.9% | [4] -61.1% | [7] -76.8% | [8] -96.4% | [10] -59.4% | [11] -84.9% | [12] -99.2% | [13] -76.3% | [14] -80.1% | [17] -34.6% | [18] -39.2%
